ALOX12 inhib = inhibitors of human 12-lipoxygenase (ALOX12) | Potency, µM (highest dose often 57.1 µM), inactives show at the top dose activity change, negative = inhibition, actives largely listed as inhibitors | purified 12-hLO, xylenol orange hydroperoxide absorbance | hit rate 0.12% among 150,000; active = well fitted inhibition curve with a large enough effect; inconclusive = small, poorly fitted or top-dose-only effect; also: potency is read from the fitted curve at half-maximal effect; nearly all actives have a fitted effect of over 55% in size
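Purified human 12hLO (150 nM final) was preincubated with compounds for 15 min at room temperature in 25 mM Hepes pH 7.0, 0.01% Triton X-100, then reacted with 40 uM arachidonic acid for 30 min. Hydroperoxide was detected with ferrous iron/xylenol orange.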
LMNA splice mod = changes lamin A minigene splicing in HeLa cells; HeLa LMNA splicing GFP/RFP minigene ratio, 48 h; Potency, µM (top dose mostly 46.1 µM), for inactives: at the highest dose ratio change, negative = inhibition, most hits filed as inhibitors; hit rate 0.01% among 200,000; AID 1487; active = well fitted inhibition curve with a large enough effect in the signal ratio, with a control signal flat, not every such curve was filed as active; inconclusive = small, poorly fitted or top-dose-only effect, or effect the other way, or a change in a side signal; the % refers to the signal ratio; also: potency is read from the fitted curve at half-maximal effect
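S3 HeLa cells stably expressing lamin A-EGFP splicing minigene plus DsRed2, 600 cells/well, 48 h compound exposure at 37C. Laser-scanning cytometry; analysed as GFP (500-530 nm)/RFP (575-640 nm) total intensity ratio; 0.5% DMSO vehicle.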
ALDH1A1 block = inhibitors of human aldehyde dehydrogenase 1A1; P00352; Purified ALDH1A1, NADH fluorescence, propionaldehyde substrate; Potency, µM (doses to about 75.3 µM), without a hit: at the highest dose activity, negative = inhibition, hits mostly inhibitors; hit rate 7.3% among 220,000; AID 1030;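 also: potency is read from the fitted curve at half-maximal effect; plate controls were no enzyme wells and a reference inhibitor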
PNC inhibitor = blocks assembly of the perinucleolar compartment. hit rate 3.1% among 140,000. activity change (PNC), negative = inhibition, % at 10 µM. PC3M PTB-GFP, PNC prevalence imaging, 16 h; stronger effect = lower value;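 active = readout at or below -70, meaning at least 70% loss of cells showing the perinucleolar compartment, a nuclear body marking cancer cells; inconclusive = readout between -30 and a set limit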;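 also: plate controls were DMSO wells for no effect and camptothecin positive control wells for full effect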
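PC3M cells stably expressing PTB-GFP, 750–1000 cells/well, treated 16 h at 37 °C with compound (23 nl of library stock), in duplicate. After paraformaldehyde fixation and Hoechst stain, imaged at 20x; PNC prevalence scored by image analysis.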
HPGD inh = HPGD (human) dehydrogenase inhibition; hit rate 4.3% among 150,000; purified HPGD, NADH fluorescence kinetic, PGE2 substrate; P15428; AID 894; Potency, µM, for inactives: at the top dose activity change, negative = inhibition, hits mostly inhibitors; also: potency is read from the fitted curve at half-maximal effect
Target sequence (P15428 whole entry, looked up): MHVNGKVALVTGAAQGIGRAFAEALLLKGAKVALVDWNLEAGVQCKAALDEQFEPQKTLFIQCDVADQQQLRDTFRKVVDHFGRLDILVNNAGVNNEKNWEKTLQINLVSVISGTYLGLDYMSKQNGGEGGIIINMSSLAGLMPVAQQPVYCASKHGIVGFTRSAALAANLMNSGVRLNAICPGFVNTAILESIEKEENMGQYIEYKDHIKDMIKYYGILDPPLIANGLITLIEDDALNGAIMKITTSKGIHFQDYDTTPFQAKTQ
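NADH formation kinetics: reaction with 30 uM PGE2 and 1 mM NAD+ (final), 20 nM enzyme, Tris-HCl pH 8 with Tween 20, after 15 min compound preincubation at room temperature. Fluorescence change, last versus first of five reads.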
Starred values were filed as active, the others as inactive; u = inconclusive; x = no result shown; ! = a repeat was not active; [ ] = remark or other dose. A selection: hits, their analogues and other compounds. The true share with any hit is near 10%. Unless noted, calls follow the shape of the dose curve; as a rule, active = well fitted inhibition curve with a large enough effect (not every such curve was filed as active); inconclusive = small, poorly fitted or top-dose-only effect, or another doubt; inactive = no such curve, though single readings can be large or run the other way. Unless noted, % is scaled to controls: 0 for no effect and ±100 for the full control effect.

SMILES	ALOX12 inhib	LMNA splice mod	ALDH1A1 block	PNC inhibitor	HPGD inh
Cc1ccc(C(=O)Nc2ccccc2-c2ccccc2)cc1[N+](=O)[O-]	-5%	8%	18µM*	110	-6%
O=C(Nc1ccc(C(=O)O)cc1)Nc1cccc([N+](=O)[O-])c1	-1%	-2%	5%	-8	-7%
O=C(Cc1ccc2c(c1)OCCO2)c1c(O)cc(O)cc1O	-16%	u	u	2	20µM*
ClC(Cl)(c1nnnn1-c1ccccc1)c1nnnn1-c1ccccc1	-17%	-25%	1.1µM*	u	3.2µM*
COc1cc(NC(=O)Cn2c(C)cc(C)c(C#N)c2=O)cc(OC)c1	x	11%[46 µM]	x	x	x
CC(C)=CCn1cnc2c1c(=O)n(C)c(=O)n2C	x	x	3%	x	-3%
Nn1c(Cc2ccc(Br)cc2)n[nH]c1=S	x	5%[46 µM]	11µM*	x	x
CC(=O)N1c2c(cc(Br)cc2S(=O)(=O)N2CCN(C(=O)c3ccco3)CC2)CC1C (stereo unspecified)	1%	-10%	-8%	-100*	14µM*
O=C1c2ccccc2C(=O)N1CC#CCN1CCN(C(c2ccccc2)c2ccccc2)CC1	-22%	-1%	16µM*	u	-11%
COc1ccc(N2CC(NC(=O)COc3ccccc3)CC2=O)cc1OC (stereo unspecified)	x	21%[46 µM]	x	x	x
CC(C)OC(=O)n1c(=S)oc2ccccc21	0%	-3%	7.1µM*	-4	u
CC1=C(C(=O)Nc2ccccc2C)C(c2ccccn2)n2ncnc2N1 (stereo unspecified)	x	-9%[46 µM]	x	x	x
COc1ccccc1NC(=S)NCCSc1ccc(Cl)cc1	u	u	0%	11	-10%
O=C(Nc1ccc2c(c1)OCCO2)C1CCN(C(=O)c2ccc(Br)cc2)CC1	3%	5%	u	6	-15%
Cc1nnc(N2CCOCC2)c2nn(-c3cccc(Cl)c3)c(C)c12	0%	u	-5%	u	-11%
Oc1cc(O)c2c(c1)O[C@H](c1ccc(O)c(O)c1)[C@@H](O)[C@@H]2c1c(O)cc(O)c2c1O[C@@H](c1ccc(O)c(O)c1)[C@H](O)C2	-14%[11.4 µM]	x	2%[13.5 µM]	x	0%
CN=c1scc(C)n1/N=C/c1ccc(O)c(O)c1O	-29%	9%	3.2µM*	-7	7.1µM*
CCC(=O)Nc1sc2c(c1C(N)=O)CCC2	-5%	6%	-17%	-100*	-14%
Nc1nc(SCc2ccccc2[N+](=O)[O-])c2[nH]cnc2n1	1%[11.4 µM]	x	7%[13.5 µM]	x	-2%
COCC(=O)N1CCC2(CC1)CN(c1ccncc1)C2	-3%	x	1%	x	-5%
CN(C)C(=O)CSc1cnc2ccccc2n1	x	-20%[46 µM]	1%	x	x
COCCNC(=O)c1ccccc1NC(=O)c1nsc2ccccc12	x	3%[46 µM]	x	x	x
CCCCn1c(O)c(N=NC(=O)c2ccccc2NS(=O)(=O)c2cccs2)c2ccccc21	-2%	-1%	11µM*	48	-13%
Cc1c(Cl)cccc1-n1nc(C)c2c(C(=O)NCc3ccccc3)cc(C3CC3)nc21	x	-13%[46 µM]	x	x	x
Cn1c(N)c(C(=O)COC(=O)CSc2cccc3cccc(Cl)c23)c(=O)n(C)c1=O	x	11%[46 µM]	-4%	x	x
SMILES	ALOX12 inhib	LMNA splice mod	ALDH1A1 block	PNC inhibitor	HPGD inh
COCC(=O)N1c2nc(C(C)C)nn2C2(CCCCC2)[C@@H]2CCCC[C@@H]21	x	-7%[46 µM]	x	x	x
O=Cc1ccccc1Oc1ccccc1	6%	u	-9%	27	0%
CCOC(=O)c1ccc(N2Cc3ccccc3C2=NC(=O)c2ccncc2)cc1	x	x	-6%	x	x
Nc1nc(SCc2ccc([N+](=O)[O-])cc2)c2ncn([C@@H]3O[C@@H](CO)[C@@H](O)[C@H]3O)c2n1	-3%	x	x	x	x
NNC(=O)c1nnn(-c2nonc2N)c1-c1cccs1	-10%	-5%	11µM*	8	-6%
Cc1cc(C)cc(Oc2ccccc2/C=C\C(=O)O)c1	3%	-6%	3%	-86*	-5%
CCn1nnnc1-c1ccc(OC)c(S(=O)(=O)N2CCCCC2)c1	-5%	3%	u	7	-5%
Cc1ccc(OCCn2cc(Br)c(=O)[nH]c2=O)cc1	-2%	8%	20µM*	1	-1%
O=C(Nc1ccc(Nc2ccccc2)cc1)c1ccc(Br)o1	-10%	u	5%	10	28µM*
CCOC(=O)c1cc(NC(=O)c2ccccc2)c(=O)oc1C(F)(F)F	x	11%[46 µM]	-3%	x	x
COc1ccc(C/C(N)=N/OC(=O)C(c2ccccc2)c2ccccc2)cc1OC	-13%	u	6.3µM*	-5	x
CCN=C1SC(C(=O)Nc2ccccc2)CC(=O)N1CC (stereo unspecified)	0%	-7%	u	-85*	-11%
CCCCc1ccc(NC(=O)CN2NS(=O)(=O)c3ccccc3C2=O)cc1	3%	-20%	4µM*	19	-7%
Cc1cc([N+](=O)[O-])ccc1NC(=O)/C=C/c1cccs1	-6%	-5%	u	-112*	-10%
CCOCC(=O)N1CCCC(C(=O)OCC)C1 (stereo unspecified)	2%	7%	3.5µM*	u	-2%
Cc1ccc(-c2cc(C(=O)NCc3ccccn3)c3ccccc3n2)cc1	-4%	-14%	u	-11	u
COc1cc(-c2coc3cc(OC)c(OC)c(OC)c3c2=O)cc(OC)c1OC	-1%	x	3%	x	-5%
COc1ccc(Br)cc1/C(C)=N/NC1=NCCN1	3%	u	3%	-17	-8%
CCOC(=O)CSc1nc2ccc(NC(=O)COc3ccccc3)cc2s1	x	19%[46 µM]	x	x	x
O=C(c1ccc(NS(=O)(=O)c2ccccc2)cc1)N1CCCC1	-3%	0%	u	u	18µM*
CC12CCC(=O)N1C(C(=O)OCC(=O)Nc1sccc1C#N)CS2 (stereo unspecified)	-1%	-3%	-15%	11	-9%
Cc1c(Cl)cccc1NC(=S)Nn1cnnc1	x	-5%[46 µM]	13µM*	x	x
CC1CCN(C(=O)c2cc3ccccc3o2)CC1	-4%	17%	u	-24	11µM*
O=C(CSc1nnc(-c2ccncc2)n1Cc1ccco1)OC1CCCCC1	3%	4%	u	u	-24%
CC12CCC(c3c(C(=O)Nc4nccs4)nn(-c4ccccc4)c31)C2(C)C (stereo unspecified)	-5%	u	4µM*	16	-21%
COC(=O)NCCOc1nc(N(C)C)nc(N(C)C)n1	0%	6%	-2%	47	-11%
CN(C)c1cccc(NC2=CC(=[N+]3CCOCC3)CC(C)(C)C2)c1	-10%	8%	28µM*	u	u
Cc1ccc2c(c1)C(=O)C(=O)N2CC(=O)OC(C)C	-3%	-1%	0.079µM*	12	1%
CCc1cc(C(=O)NNC(=S)Nc2ccccc2C)cs1	-20%	u	25µM*	u	-17%

From PubChem
